Test results reported in the supplement of paper PMC10011410.
± gives the standard deviation of the averaged measurements.

Tested on: AmpC beta-lactamase (E. coli)
Assay: AmpC inhibition relative to DMSO; higher = more inhibition
Summary of the method: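 In this aggregation counter-screen, E. coli AmpC β-lactamase (5 nM) was held in 50 mM sodium phosphate, pH 7.0, containing 1.0% DMSO with or without 0.01% Triton X-100, and compounds at 4, 11, 33 and 100 μM were incubated with the enzyme for 5 min at RT. Nitrocefin was then added and absorbance at 482 nm was followed for 5 min, with rates background-subtracted against enzyme-free wells. Values are the mean of four technical replicates. Percent inhibition is expressed relative to solvent-only wells.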

[1] = 4 µM, detergent: 0.01% Triton X-100
[2] = 11 µM, detergent: 0.01% Triton X-100
[3] = 33 µM, detergent: 0.01% Triton X-100
[4] = 100 µM, detergent: 0.01% Triton X-100
[5] = 100 µM, detergent: no detergent

SMILES | AmpC inhibition [1] [%] | AmpC inhibition (4 µM, detergent: no detergent) [%] | AmpC inhibition [2] [%] | AmpC inhibition (11 µM, detergent: no detergent) [%] | AmpC inhibition [3] [%] | AmpC inhibition (33 µM, detergent: no detergent) [%] | AmpC inhibition [4] [%] | AmpC inhibition [5] [%]
CCCC1(c2ccccc2)NC(=O)N(CC(=O)N(C)Cc2c(F)cccc2Cl)C1=O (centres undefined) | 14.2 ± 2.9 | -1.7 ± 2 | 7.15 ± 9.5 | 11.6 ± 7.8 | 6.15 ± 7.3 | 5.75 ± 6.8 | 6.78 ± 1.8 | 3.79 ± 0.91
CC(C)([C@](C1=O)(C2=O)C/C=C(C)\C)[C@@H](C[C@]31C[C@@H](C(C)(OC3=C2C(C4=CC(O)=C(C=C4)O)=O)C)C/C=C(C)\C)C/C=C(C)\C | 8.42 ± 5.3 | 13.3 ± 3.5 | 4.79 ± 3.2 | 90 ± 9.4 | 4.67 ± 6.9 | 93.15 ± 0.89 | 2.77 ± 1.7 | 92.3 ± 0.78
CCCCCOc1ccc(/C=C\c2cccc(O)c2C(=O)O)cc1 | -1.02 ± 4.7 | -1.47 ± 3.3 | 7.71 ± 5.1 | 27.2 ± 7.2 | 5.08 ± 5.7 | 69 ± 16 | 14 ± 3 | 99.2 ± 1.4
O=C(NNS(=O)(=O)c1ccccc1)c1cc(-c2ccnnc2)ccc1F | 9.2 ± 1.8 | 2.19 ± 10 | 3.76 ± 1.8 | 16.9 ± 8 | 3.27 ± 1.3 | 5.35 ± 1.6 | 12.2 ± 5.5 | 11.9 ± 7.5
COc1ccc(/C(Cl)=C(/C=O)c2ccc(OC)cc2)cc1 | -3.57 ± 3.7 | -5.33 ± 6.8 | 3.37 ± 5.7 | 3.21 ± 3.9 | 8.7 ± 7.1 | 0.384 ± 4.4 | 3.87 ± 1.3 | 12.1 ± 2.9
CCCCCCCc1ccc(CCc2cccc(O)c2C(=O)O)cc1 | 1.37 ± 5 | -4.68 ± 3.5 | 8.12 ± 2.9 | 61 ± 10 | 9.04 ± 3.8 | 97.2 ± 1.9 | 8.27 ± 3.7 | 99.4 ± 1.4
C=C1C(=O)O[C@H](CCC)[C@H]1C(=O)O | 0.817 ± 3 | 2.33 ± 5.5 | 3.75 ± 2.7 | -0.423 ± 6.2 | 0.478 ± 2.6 | -0.772 ± 6.7 | 2.9 ± 2 | 0.697 ± 4.5
O=C1C(Cl)=C(NCCN2CCOCC2)C(=O)c2ncccc21 | 8.96 ± 3 | 0.538 ± 7 | 5.66 ± 0.9 | 0.224 ± 2.9 | 5.99 ± 7.4 | -1.42 ± 2.1 | 6.05 ± 2 | -4.13 ± 5.6
O=C(NNS(=O)(=O)c1ccccc1F)c1cc(F)cc(-c2ccccn2)c1 | 10.7 ± 1.2 | 1.11 ± 11 | 5.78 ± 2.7 | 8.02 ± 4.7 | -0.0162 ± 1.5 | 4.81 ± 1.3 | 0.832 ± 4.9 | 5.91 ± 3.5
COC1=CC=C(S(=O)(O/N=C2C=C(C(C(C)=C\2)=O)C)=O)C=C1 | 2.45 ± 1.2 | -3.63 ± 5.6 | 6.48 ± 2.3 | 3.85 ± 1.5 | 6.35 ± 3.8 | 0.996 ± 9.5 | 8.37 ± 3.3 | -1.7 ± 3.7
CNC(=O)Nc1ccc2c(c1)CC[C@@]21OC(=O)N(CC(=O)N(Cc2ccc(F)cc2)[C@@H](C)C(F)(F)F)C1=O | 5.14 ± 2.9 | -1.32 ± 9.8 | 5.67 ± 2.5 | 5.86 ± 3.8 | -0.581 ± 4.1 | -6.17 ± 3.8 | -3 ± 2.8 | -3.55 ± 4.8
Cl.Cl.O=C(O)Cn1nnc(-c2ccc(CN(CCCCOc3ccc(CN4CCCC4)cc3)CCc3ccccc3)cc2)n1 | 7.51 ± 5.3 | -18.8 ± 5 | 6.13 ± 8.3 | -17.6 ± 4.2 | 3.69 ± 2.6 | -26.9 ± 12 | 11 ± 6.5 | 5.89 ± 17
CCCCCCCCCCCC1=C(O)C(=O)C=C(O)C1=O | 8.62 ± 5.2 | -3.71 ± 8 | 2.92 ± 1.7 | 17.5 ± 8.6 | 3.12 ± 4.7 | 60.9 ± 17 | 5.91 ± 2.8 | 92.1 ± 5.4
